# The list is not random: actives were taken first. Their share in the collection is about 1.9%.
# S1P4 antagonist: S1P4 receptor antagonists, primary screen, cell-based; Sphingosine 1-phosphate receptor 4 (Homo sapiens), O95977; S1P4-expressing cells, antagonist mode, reporter read-out; inhibition, % at 4.98 µM; 220,000 tested, 0.26% active; in the data active = inhibition above about 29%;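 also: 0% = wells stimulated with agonist and 100% = vehicle wells without agonist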
# EP2 modulator: EP2 receptor modulators, cAMP readout, primary screen, cell-based, HTRF cAMP, PGE2 stimulation; EP2-expressing cells, cAMP HTRF FRET, PGE2 co-stimulation; induction, % at 25 µM; 260,000 tested, 0.83% active;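 active = compounds whose cAMP rise, as percent of the full-agonist control response, exceeds 60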;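 also: rat C6 glioma line stably carrying human EP2 under a CMV promoter; the protocol text gives 20 µM as final concentration; 100% = response of wells given 1 µM PGE2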
# Target sequence (P43116 whole entry, looked up): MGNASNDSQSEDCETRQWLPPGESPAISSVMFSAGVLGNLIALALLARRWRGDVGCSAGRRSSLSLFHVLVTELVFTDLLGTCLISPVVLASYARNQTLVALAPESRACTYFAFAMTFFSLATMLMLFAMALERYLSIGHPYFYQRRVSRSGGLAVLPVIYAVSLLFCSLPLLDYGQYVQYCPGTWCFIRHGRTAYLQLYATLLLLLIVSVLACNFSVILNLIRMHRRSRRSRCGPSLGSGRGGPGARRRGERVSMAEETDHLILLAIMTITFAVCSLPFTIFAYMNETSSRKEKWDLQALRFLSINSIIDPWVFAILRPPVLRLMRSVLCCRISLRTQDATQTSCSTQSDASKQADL
# S1P4 ag: S1P4 receptor agonists, primary screen, cell-based | Sphingosine 1-phosphate receptor 4 (Homo sapiens), O95977 | activation, % at 4.98 µM | S1P4-expressing cell line, agonist reporter assay | 220,000 tested, 0.35% active; in the data active = activation above about 11%;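 also: 0% = DMSO vehicle and 100% = reference agonist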
# PGE2 EP2 inh: human EP2 receptor antagonists, primary screen, TR-FRET cAMP, C6 glioma cells | C6 glioma cells expressing human EP2; cells stimulated with saturating PGE2 | AID 1422, 2008 | inhibition, % at 25 µM | Prostaglandin E2 receptor EP2 subtype (Homo sapiens), P43116 | 260,000 tested, 0.52% active;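 active = percent inhibition above 40 after rounding to a whole number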;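 also: rat C6 glioma host cells with rolipram phosphodiesterase inhibitor present; the protocol text gives 20 µM as final concentration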
# S1P3 antagonist: S1P3 receptor antagonists, primary screen, cell-based. CHO S1P3 NFAT-BLA reporter, FRET fluorescence, antagonist mode. inhibition, % at 4.98 µM. 170,000 tested, 0.27% active. AID 485, 2006. Sphingosine 1-phosphate receptor 3 (Homo sapiens), Q99500;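 active = inhibition above the plate cutoff, the mean inhibition of test wells on that plate plus 3 SD, cut at about 28% in these data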;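 also: cells challenged with S1P at its EC80 of 0.8 µM; blue over green emission ratio from cleaved BLA substrate after 4 h stimulation; 0% = S1P-stimulated wells and 100% = unstimulated DMSO-only wells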
# Numbers without * were called inactive; . = no result shown; ! = not active in a repeat.
SMILES,S1P4 antagonist,EP2 modulator,S1P4 ag,PGE2 EP2 inh,S1P3 antagonist
CCOC(=O)Cn1c(C(=O)OCC)cc2sccc21,-2,19,-1,3,8
Cc1ccc(/C=C/C(=O)NC(=S)Nc2ccc(S(=O)(=O)Nc3cc(C)on3)cc2)cc1,.,-111,.,83*,.
COc1ccccc1NC(=O)CSc1nnc2n(CC(=O)N3CCCC3)c3ccccc3n12,.,9,.,4,.
Nc1ccc2c(c1)C(=O)C(=O)c1ccccc1-2,-1,7,5,30,.
CCN(CC)S(=O)(=O)c1ccc(Cl)c(NC(=O)c2ccccc2C)c1,-21,63*,0,9,.
CCc1cccc(CC)c1NC(=O)CN1CCC(n2nnc3cc(C(F)(F)F)ccc32)CC1,.,6,.,20,.
Cn1c(=O)c2c(nc(NCc3ccccc3)n2Cc2ccc(F)cc2)n(C)c1=O,-14,64*,0,13,15
CC(C)OC(=O)CN1C(=O)CSC1=O,.,27,.,10,.
COCCn1c(SCC(=O)Nc2ccc(C)cc2)nnc1-c1ccoc1C,.,-2,.,7,.
Cc1ccccc1NC(=O)CSc1nnc2c3c4c(sc3nc(C)n12)CCCC4,.,10,.,14,.
N=c1c(C(=O)NCCc2ccccc2)cc2c(=O)n3ccccc3nc2n1CCCO,.,-21,.,13,.
Cc1cc(-c2cc(N)c(=O)n(C(C)C(=O)N3CCOCC3)n2)c(C)o1 (centres undefined),.,-49,.,10,.
COc1cc(/C=C/c2nc3ccc([N+](=O)[O-])cc3s2)ccc1OCC(=O)O,-2,85*,1,11,4
Cc1cc(=O)[nH]c(N2CCN(C(=O)c3cc(F)cc(F)c3)CC2)n1,.,-24,.,4,.
COc1ccc(-c2nnc(SCC#N)n2C)cc1,.,8,.,9,.
CN1CCN(Cc2nc3ccccc3c(=O)n2Cc2nc(-c3ccc([N+](=O)[O-])cc3)cs2)CC1,0,-22,1,49*,-3
Cc1ncc(-c2ccncc2)c(C2CCCN(C(=O)N3CCCC3)C2)n1 (centres undefined),.,-51,.,.,.
Cc1cc(NC(=O)CSc2nc(C3CC3)nc3sc4c(c23)CCCC4)no1,.,-5,.,47*,.
Cc1ccc(S(=O)(=O)C2CS(=O)(=O)CC2O)cc1 (centres undefined),0,6,-5,9,.
Cn1c(NN)nc2c(c1=O)C1(CCCC1)Cc1ccccc1-2,.,59,.,10,.
CCCc1nc(SCC(=O)Nc2nc(C)c(C)s2)c2ccccc2n1,.,63*,.,8,.
c1ccc(-c2nccc(-c3ccc4c(c3)OCO4)n2)cc1,-13,39,1,0,-20
CCOC(=O)c1nnn(-c2nonc2N)c1COc1cc(C)c(Cl)c(C)c1,1,.,3,5,58*
Oc1ccc(NC(=S)N=Nc2c(O)[nH]c3ccc(Br)cc23)cc1,-17,-117,1,46*,-2
COc1ccc(N2CC(C(=O)OCC(=O)Nc3ccc(Cl)c(Cl)c3)CC2=O)cc1 (centres undefined),.,-63,.,9,.
SMILES,S1P4 antagonist,EP2 modulator,S1P4 ag,PGE2 EP2 inh,S1P3 antagonist
C[C@H](CCC(=O)O)[C@H]1CC[C@@]2(C)[C@@H]3C(=O)C[C@H]4C(C)(C)[C@@H](O)CC[C@]4(C)[C@H]3C(=O)C[C@]12C,.,31,.,46*,.
COc1cccc(N2C(=O)C(CC(=O)Nc3ccc(F)cc3)N(C3CCCCC3)C2=O)c1 (centres undefined),13,4,0,7,103*
CCCCCC(=O)Nc1cc(N(C)C)nc2ccccc12,-5,.,1,40*,0
Cc1nnc2sc(-c3cccc(N)c3)nn12,.,-27,.,12,.
CCCc1cc(NC2CCCCC2)n2ncnc2n1,.,22,.,16,.
CCCCN1C(=O)C2ON(c3ccccc3C)C(c3ccco3)C2C1=O (centres undefined),1,63*,3,12,6
COC(=O)c1cc2c(=O)n3ccccc3nc2n(C(C)C)c1=N,-28,.,12*,.,1
COCCCNC(=O)c1c(NC(=O)c2ccccc2)sc2c1CCCC2,.,65*,.,11,.
